A selection: hits, their analogues and other compounds. The true share with any hit is near 2.9%.
PAFAH2 inh: PAFAH2 (human) inhibition | Q99487 | recombinant PAFAH2, FP-rhodamine activity probe, fluorescence polarization | inhibition, % at 3.39 µM | 340,000 compounds, 0.99% hits;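 active = inhibition above the mean over all tested compounds plus 3 SD, cut at about 30% in these data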;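 note: inhibitors block probe labeling of enzyme so polarization drops; 0% = enzyme with DMSO and 100% = wells lacking PAFAH2 protein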
EBNA-1 inhibitor: blocks EBNA-1 binding to DNA; EBNA-1 DNA binding, fluorescence polarization; inhibition, % at 14.8 µM; 300,000 compounds, 0.34% hits; in the data active = inhibition above about 28%
PAFAH1B2 FP inh: inhibitors of human PAFAH1B2; inhibition, % at 3.39 µM; AID 492953; 340,000 compounds, 1.2% hits; recombinant PAFAH1B2, FP-rhodamine activity probe, fluorescence polarization;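 active = inhibition above the mean of all tested compounds plus 3 SD, cut at about 24% in these data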;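 note: 0% = enzyme with DMSO and 100% = wells lacking PAFAH1B2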
Target sequence (P68402 whole entry, looked up): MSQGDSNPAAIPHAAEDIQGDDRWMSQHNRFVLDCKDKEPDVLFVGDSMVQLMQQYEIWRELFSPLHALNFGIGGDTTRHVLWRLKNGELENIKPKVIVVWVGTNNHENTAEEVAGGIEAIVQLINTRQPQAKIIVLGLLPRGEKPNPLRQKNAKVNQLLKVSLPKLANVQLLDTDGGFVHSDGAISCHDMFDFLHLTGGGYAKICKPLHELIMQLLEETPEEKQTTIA
ZTA counter: counter-screen for EBNA-1 inhibitors: inhibitors of Epstein-Barr virus ZTA; P03206; ZTA-DNA binding, fluorescence polarization; inhibition, % at 11 µM; 320,000 compounds, 0.15% hits; AID 2234; in the data active = inhibition above about 33%
Target sequence (P03206 whole entry, looked up): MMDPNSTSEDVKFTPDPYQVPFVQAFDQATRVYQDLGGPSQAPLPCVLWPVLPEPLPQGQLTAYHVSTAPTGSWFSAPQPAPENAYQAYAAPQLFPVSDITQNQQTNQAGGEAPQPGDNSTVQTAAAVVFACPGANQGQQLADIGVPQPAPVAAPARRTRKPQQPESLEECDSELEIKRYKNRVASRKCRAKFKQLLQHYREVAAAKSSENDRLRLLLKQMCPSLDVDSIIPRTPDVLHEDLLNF
pPAFAH inh: inhibitors of human plasma PAF acetylhydrolase (pPAFAH); Q13093; recombinant pPAFAH, FP-rhodamine probe fluorescence polarization; inhibition, % at 3.39 µM; 330,000 compounds, 1.5% hits; AID 463082;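 active = inhibition above the mean inhibition across the screen plus 3 SD, cut at about 25% in these data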;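 note: inhibitors block binding of the rhodamine activity-based probe so polarization drops; 0% = enzyme with DMSO and 100% = wells lacking pPAFAH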
PAFAH1B3 inh: blocks human PAF acetylhydrolase 1B catalytic subunit 3 | recombinant PAFAH1B3, FP-rhodamine probe, fluorescence polarization | inhibition, % at 3.39 µM | 340,000 compounds, 0.28% hits | AID 492972;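 active = inhibition above the screen-wide average of all tested compounds plus 3 SD, cut at about 25% in these data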;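 note: 0% = enzyme with DMSO only and 100% = wells lacking PAFAH1B3 protein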
EBNA-1 confirm: EBNA-1 (EBV) inhibition, confirmation; Recombinant EBNA-1 DBD, Cy5-DNA fluorescence polarization; 830 compounds, 35% hits; shares compounds with EBNA-1 inhibitor; inhibition, % at 14.8 µM;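 active = mean inhibition across replicates above a set limit taken from the earlier primary screen, cut at about 28% in these data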;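 note: plate controls were EBNA-1 protein with DMSO for no effect and wells lacking EBNA-1 for full effect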
ZTA counter trip: ZTA (EBV) inhibition, triplicate counter-screen; inhibition, % at 11.1 µM; 830 tested, under 10 active; Zta-ZRE DNA binding, Cy5 fluorescence polarization; shares compounds with EBNA-1 inhibitor;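 active = mean inhibition over triplicates above a set limit taken from the primary EBNA-1 screen, cut at about 37% in these data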;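 note: purified full length Zta protein with Cy5 labeled ZRE DNA probe; 0% = Zta with DMSO and 100% = wells lacking Zta protein; inhibitors lower polarization by freeing the labeled DNA probe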
Active calls of the source: *; nt = no result given; ! = repeats disagree.

SMILES | PAFAH2 inh | EBNA-1 inhibitor | PAFAH1B2 FP inh | ZTA counter | pPAFAH inh | PAFAH1B3 inh | EBNA-1 confirm | ZTA counter trip
COc1ccc(CNC(=O)CN2C(=O)C3CCCN3c3ncc(Cl)cc32)cc1 (configuration not stated) | -15.4 | 29.1* | 1.7 | 20.2 | -1.9 | -9.2 | -7.6 | -1.8
Cc1nc2c(C(=O)NCCC(C)C)c[nH]n2c(=O)c1Cl | 9.0 | 11.9 | 4.1 | 9.5 | 12.5 | 1.8 | nt | nt
CCCCCn1c(=O)[nH]c2cc(C(=O)NCCCN(CC)CC)ccc2c1=O | -9.3 | 4.8 | 1.0 | -11.1 | -3.1 | -10.0 | nt | nt
Cc1ccccc1-c1nsc(SCC(=O)Nc2ccc3c(c2)OCO3)n1 | -0.2 | 31.3* | -5.3 | 10.4 | 6.0 | -1.4 | 17.9 | 14.3
CCN(CC(=O)NCc1ccc(F)cc1)CC(=O)Nc1ccc(Br)cc1F | 5.8 | nt | 7.6 | nt | -6.7 | 5.4 | nt | nt
CCOC(=O)c1ccc(CNC(=O)CSc2nc(NC(=O)c3ccccc3)c3c(C)c(C)oc3n2)cc1 | -10.1 | 40.1* | 3.3 | -6.0 | 8.7 | 3.5 | 3.9 | -2.0
CC(=O)Nc1ccc(NC(=O)[C@H](C)NC(=O)c2ccco2)cc1 | 1.5 | 1.8 | 1.8 | 1.3 | 4.7 | 8.0 | nt | nt
NC(=S)N1CCCc2ccccc21 | -4.9 | 6.1 | 3.3 | 8.4 | -0.1 | 6.2 | nt | nt
O=C(Nc1ccc2oc(-c3cccnc3)nc2c1)c1ccc2c(c1)OCCO2 | 5.1 | 41.2* | -0.3 | 4.3 | 15.0 | -4.2 | -0.2 | 12.9
CCc1occc(=O)c1Oc1cc(NN2CCCCC2)c([N+](=O)[O-])cc1[N+](=O)[O-] | 4.9 | -1.9 | 7.1 | -1.5 | 0.7 | -4.2 | nt | nt
CCC(C)NC(=O)c1ccc([N+](=O)[O-])c(Cl)c1 (configuration not stated) | 8.8 | 27.5* | 4.8 | -5.9 | 2.3 | 4.2 | -4.5 | -2.9
CSCC[C@H](NC(=O)OC(C)(C)C)C(=O)N1CCC(C(=O)N[C@@H](C)C(=O)NC(C)c2ccccc2)CC1 (some centres not stated) | -0.4 | -8.3 | 4.4 | -4.8 | 6.8 | 5.0 | nt | nt
O=C(Cc1ccc(NC(=O)C2CCCN(C(=O)CCc3ccccc3)C2)cc1)Nc1cccc(C(=O)N2CCCC2)c1 (configuration not stated) | 5.3 | nt | 9.2 | nt | nt | -0.5 | nt | nt
Fc1ccc(NC(=S)NCCN2CCOCC2)c(F)c1F | 4.5 | 3.9 | 0.7 | 4.2 | 5.6 | 3.4 | nt | nt
CCOc1ccc2nc(SC3CC(=O)N(c4ccccc4)C3=O)sc2c1 (configuration not stated) | 1.8 | 32.8* | 1.6 | 1.6 | 4.4 | 12.3 | 1.1 | -1.5
N=C1C(c2nc3ccccc3s2)=C(O)CN1c1ccccc1 | 1.1 | 7.1 | 0.6 | -13.0 | 19.1 | -4.4 | nt | nt
COc1cccc(C2(C)NC(=O)N(CC(=O)c3cc(C)n(C4CC4)c3C)C2=O)c1 (configuration not stated) | 2.7 | nt | -3.0 | 3.6 | -1.5 | 2.3 | nt | nt
CCOc1ccc(/C=N/NC(=O)C(=O)NCc2ccco2)cc1 | -5.1 | 33.9* | -1.3 | -5.5 | 4.1 | 6.5 | -7.7 | -1.5
COc1ccc(/C=N/NC(=O)c2c([N+](=O)[O-])c(C)nn2C)cc1 | -4.2 | -3.9 | 3.0 | -4.1 | -7.8 | 7.8 | nt | nt
CC(=O)c1sc(NC(=O)COc2ccc(Br)cc2)nc1C | -8.1 | 42.7* | 5.7 | -2.3 | 1.6 | -1.9 | 18.2 | -0.9
CCOC(=O)COc1cccc2c(=O)n(CC(=O)N3CCc4ccccc43)ccc12 | 1.9 | 36.4* | 0.8 | 9.4 | -2.9 | 5.6 | 17.2 | 0.6
Cc1cc(C)n(/N=C/c2c[nH]c3ccccc23)c(=O)c1C#N | 3.4 | 27.8* | 2.7 | -1.2 | 12.8 | 3.8 | 14.2 | -6.9
COc1cc(C2C(C#N)=C(N)N(c3sc4c(c3C#N)CCCC4)C3=C2C(=O)CC(C)(C)C3)cc(OC)c1OC (configuration not stated) | -1.3 | 108.5* | -2.1 | 18.5 | 5.2 | -3.4 | 36.1* | 0.4
NC(=O)C1CCN(Cc2nc3cc(C(F)(F)F)ccc3c(=O)[nH]2)CC1 | -1.1 | 1.2 | 4.6 | 9.0 | 3.5 | 2.8 | nt | nt
Cc1cccc(NC(=O)c2cc(S(=O)(=O)N3CCc4ccccc43)cn2C)c1C | -7.2 | 27.6* | 0.1 | 9.9 | 0.0 | -3.7 | 39.1* | -7.5
SMILES | PAFAH2 inh | EBNA-1 inhibitor | PAFAH1B2 FP inh | ZTA counter | pPAFAH inh | PAFAH1B3 inh | EBNA-1 confirm | ZTA counter trip
COC(=O)c1ccc(CNC(=O)c2ccc(COc3ccccc3)cc2)cc1 | -13.7 | 6.7 | 0.5 | 12.3 | -6.3 | 1.1 | nt | nt
Cc1ccc2c(c1)/C(=N/OC(=O)c1ccc(F)cc1)CCS2 | 1.7 | 7.0 | 18.5 | 4.8 | 4.1 | 15.1 | nt | nt
Cc1cccc(NC(=O)CNC(=O)COc2ccc(C(=O)c3ccc(F)cc3)cc2)c1C | -2.4 | 41.5* | 1.8 | -17.6 | 0.0 | 3.1 | 5.8 | -2.3
CC1=Nc2ccc(C)cc2/C1=C/c1c(N)n2oc(C)cc2nc1=O | -26.4 | 28.1*! | -13.5 | 19.4 | -15.5 | -16.6 | 32.7* | 1.2
Cc1ccc2[nH]c3c(=O)n(Cc4ccco4)cnc3c2c1 | 7.6 | 50.8* | -2.3 | 14.6 | 8.6 | 2.1 | 54.7* | 3.6
CCOC(=O)c1c(C)[nH]c(N=Nc2ccc(C)cc2C)c1C | -8.4 | -10.0 | -1.7 | -10.4 | 5.4 | 4.1 | nt | nt
O=C(NC1CCCCC1)c1ccc(-c2ccccc2)cc1 | -3.9 | 0.0 | 5.3 | -15.2 | 5.6 | -6.0 | nt | nt
CC(C)NC(=O)C(Sc1ccccc1)c1ccccc1 (configuration not stated) | -5.2 | 39.1* | 1.3 | -6.2 | 3.1 | -7.8 | 0.9 | 1.5

Assay outcomes (PubChem)
